# According to PubChem BioAssay (Tox21):
# Records with an inconclusive call do not appear. A call without a number means that no potency is given here. Activity calls are given as the source filed them. Calls follow the shape of the dose curve; as a rule, active = well fitted activation curve with a large enough effect in the repeat runs; inconclusive = weak or mixed curves; inactive = no such curve, though single readings can be large or run the other way.
# Target: Nuclear receptor subfamily 1 group I member 3 (Homo sapiens) (UniProt Q14994)
# Assay: qHTS assay to identify small molecule agonists of the constitutive androstane receptor (CAR) signaling pathway (AID 1224839); also: nearly all actives have a fitted effect of over 15% in size;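 as to activation: HepG2 cells stably carrying human CAR and a CYP2B6 luciferase reporter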
# Conditions: HepG2 hCAR CYP2B6-luciferase, agonist mode, 24 h; series mostly up to 92.4 µM
# Description: National Center for Advancing Translational Sciences [NCATS] NIH Chemical Genomics Center [NCGC] U.S. Environmental Protection Agency [EPA] National Institutes of Environmental Health Sciences [NIEHS] National Toxicology Program [NTP] Assay overview: The constitutive androstane receptor (CAR) is a nuclear receptor which regulates multiple drug metabolizing enzymes (DMEs) and transporters. Activating CAR will generally increase the transcription and subsequent translation of CYP2B6 and CYP3A4. These two DMEs represent about 50% of the drug metabolizing potential in the body. […] Recently, there have also been studies performed indicating CARs role in energy metabolism and cancer therapy. Therefore, inducing CARs activity could have a potential effect on diabetes and cancer. Identifying environmental toxins and compounds which modulate CAR, through the use of the Tox21 10K compound collection, will be an important step in determining the toxicity and potential therapeutic effects these factors will have on the human body.
# Assay Protocol Summary: A double-stable (hCAR and CYP2B6-2.2kb) transfected cell line, derived from human hepatoma (HepG2) cells, was utilized for the duration of the quantitative high-throughput screens. The HepG2-CYP2B6-hCAR cells suspended in DMEM culture medium supplemented with 10% FBS, 5 ug/mL blasticidin, 0.5 mg/mL geneticin, 100 U/mL penicillin and 100 ug/mL streptomycin were dispensed at 2500 cells/4 uL/well in 1536-well white solid bottom plates using a Multidrop Combi. After the assay plates were incubated at 37 C/5% CO2 for 4 hrs, 23 nL of compounds at 15 concentrations (from 5-48 columns) or positive control (from 1 to 4 columns) were transferred to the assay plates using a Pintool station. One uL of PK11195, was added using a Flying Reagent Dispenser to generate a final concentration of 0.75 uM PK11195 inside each well. After a 24 hr incubation period at 37 C/5% CO2, four uL of ONE-Glo reagent was added into the assay plates using a Flying Reagent Dispenser. After a 30 min incubation period at room temperature, the luminescence intensity in the assay plates was measured using a ViewLux plate reader.
# Potency is read from the fitted curve at half-maximal effect.
# Chain of Nuclear receptor subfamily 1 group I member 3 (Homo sapiens) (Q14994 whole entry, looked up): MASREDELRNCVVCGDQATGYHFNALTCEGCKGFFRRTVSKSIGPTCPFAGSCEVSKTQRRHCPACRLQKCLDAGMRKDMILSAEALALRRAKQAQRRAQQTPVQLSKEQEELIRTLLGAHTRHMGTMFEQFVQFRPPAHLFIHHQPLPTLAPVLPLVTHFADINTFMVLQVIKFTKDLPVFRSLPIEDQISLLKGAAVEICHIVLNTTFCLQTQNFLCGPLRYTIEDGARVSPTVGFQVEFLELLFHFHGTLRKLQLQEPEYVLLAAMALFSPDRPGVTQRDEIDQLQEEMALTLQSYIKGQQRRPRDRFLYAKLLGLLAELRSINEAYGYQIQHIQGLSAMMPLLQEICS
Compound,Potency,activation
O=C(Cl)c1ccc(Cl)cc1Cl,inactive,–
CCc1cccc(C)c1N(C(=O)C(=O)O)C(C)COC (stereo not given),inactive,–
CN(C)CCOc1ccc(/C(=C(/CCCl)c2ccccc2)c2ccccc2)cc1,inactive,–
S=C1NC=NC2N=CNC12 (stereo not given),inactive,–
Cc1cc(Br)ccc1NC(=O)CCl,inactive,–
CCOC(=O)OC(=O)OCC,inactive,–
CO[Si](OC)(c1ccccc1)c1ccccc1,inactive,–
CN1CCN(CCCN2c3ccccc3Sc3ccc(Cl)cc32)CC1,inactive,–
O=c1[nH]cccc1O,inactive,–
CCCCCN=C(N)N/N=C/c1c[nH]c2ccc(OC)cc12,inactive,–
CN1CCN(CCCN2c3ccccc3Sc3ccc(C(F)(F)F)cc32)CC1,inactive,–
CCN(CC)c1ccc2c(c1)Oc1cc(N(CC)CC)ccc1C21OC(=O)c2ccccc21,inactive,–
CCCC(C)C=O (stereo not given),inactive,–
COC(=O)c1ccc([N+](=O)[O-])cc1,inactive,–
C=Cc1ccncc1,inactive,–
SC1CCCCC1,inactive,–
O=S(=O)(c1ccc(OCc2ccccc2)cc1)c1ccccc1O,inactive,–
Nc1cc([N+](=O)[O-])cc(Cl)c1O,inactive,–
CC1=C(/C=C/C(C)=C/C=C/C(C)=C\C(=O)O)C(C)(C)CCC1,27.4 µM (active),–
COc1cccc(-c2ccc(/C=C\CN3CCCCCC3)cc2Cl)c1,inactive,–

Compound,Potency,activation
CCCCCCCCCCCCCCCCCCNC(=O)OC1CCN(C(=O)OC[C@H](COC(=O)N(Cc2cccc[n+]2CC)C(=O)c2ccccc2OC)OC)CC1,inactive,–
COc1cc(C(C)C)ccc1C,–,-0.0502% [at 19 µM] (inactive)
Cc1ccc2sc3cccc(C)c3c2c1,27.3 µM (active),–
C/C=C/C(=O)C1=C(C)C=CCC1(C)C,inactive,–
NCc1ccco1,inactive,–
CCCOC(=O)c1ccc(O)cc1,54.5 µM (active),–
COc1cc(/C=C/C(=O)CC(=O)/C=C/c2ccc(O)c(OC)c2)ccc1O,inactive,–
CN1CCN(c2ccccc2/C=C2\SCCN(c3ccc(Cl)c(Cl)c3)C2=O)CC1,inactive,–
O=c1cc[nH]cc1,inactive,–
CC/C(=C(/c1ccc(O)cc1)c1ccc(OCCN(C)C)cc1)c1ccccc1,inactive,–
CCC(O)CO (stereo not given),inactive,–
O=C(O)CN(CCCN(CC(=O)O)CC(=O)O)CC(=O)O,–,-1.05% [at 19 µM] (inactive)
CCOc1nc(F)cc2nc(S(=O)(=O)Nc3c(Cl)cccc3C(=O)OC)nn12,inactive,–
Cc1cccc2c1ccc1ccccc12,61.1 µM (active),–
CN1CC[C@H](c2c(O)cc(O)c3c(=O)cc(-c4ccccc4Cl)oc23)[C@H](O)C1,inactive,–
Cc1ccc2nc(-c3ccc(N)cc3)sc2c1S(=O)(=O)O,9.54 µM (active),–
COc1ccc(OC)c(N=Nc2c(O)ccc3ccccc23)c1,12.2 µM (active),–
CCCCCCCCCCCC(=O)Cl,inactive,–
Cc1cc(C)c(O)c(C(C)(C)C)c1,inactive,–
CC1(C)[C@H]2CC[C@]1(C)C(=O)C2,inactive,–
